From PubChem BioAssay
The source made the active and inactive calls. Unless noted, no rule for the calls is given here.

Legend:
[1] = anti-His antibody binders, primary screen, artefact control for SMM control protein annotation, biochemical, small-molecule microarray, 635 nm fluorescence (AID 1128); details: anti-His Alexa647 antibody binding, higher = more signal;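 also: score merges feature fluorescence with signal-to-noise for each printed compound spot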
[2] = test system: Human papillomavirus type 1a E7 protein (residues 1-88); assay: HPV1a E7 small-molecule binders, primary screen, biochemical, small-molecule microarray, residues 1-88, 635 nm (AID 1129); details: small-molecule microarray binding, fluorescence 635 nm; higher = more signal
[3] = target: Focal adhesion kinase 1 (Homo sapiens) (UniProt Q05397); assay: small-molecule microarray binders of FAK, primary screen, biochemical, 635/667 nm fluorescence, BSA, DTT (AID 1130); details: PTK2 binding, 635 nm fluorescence, higher = more signal;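 also: composite of spot emission at 667 nm and signal to noise over triplicate slides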
[4] = test system: Fibrinogen (Alexa647-labelled); assay: fibrinogen binders on compound microarrays, profiling panel, artefact control for SMM control-protein annotation, biochemical, small-molecule microarray, 635/667 nm fluorescence (AID 1131); details: fibrinogen-A647 binding fluorescence, higher = more signal;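 also: z-score merges 667 nm fluorescence with per-spot signal-to-noise over triplicate slides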
[5] = target: Follistatin (Homo sapiens) (UniProt P19883); assay: follistatin binders on small-molecule microarrays, primary screen, biochemical, small-molecule microarray, 635/667 nm fluorescence (AID 1132); details: FST binding, 635 nm fluorescence, higher = more signal
[6] = target: Fibroblast growth factor 2 (Homo sapiens) (UniProt P09038); assay: FGF2 binders on small-molecule microarrays, primary screen, biochemical, small-molecule microarray, 635/667 nm fluorescence (AID 1133); details: small-molecule microarray binding, FGF2, fluorescence 635/667; higher = more signal
[7] = mitochondrial membrane potential change in A549 cells, profiling panel, cell-based, JC-1 fluorescence, basal, 24 h, 100 nL (AID 1138); details: higher = more signal;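 also: A549 lung adenocarcinoma cells under basal conditions with no added stimulus; test concentration not given here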
Lefty1 = Lefty1 binders on small-molecule microarrays, primary screen, biochemical, small-molecule microarray, 635/667 nm fluorescence (AID 1139); details: small-molecule microarray binding, fluorescence 635/667; higher = more signal
[8] = test system: wheat germ agglutinin (Triticum aestivum), Alexa647-labelled; assay: wheat germ agglutinin binders on compound microarrays, profiling panel, artefact control for SMM control-protein annotation, biochemical, small-molecule microarray, 635/667 nm fluorescence (AID 1140); details: WGA-A647 binding, 635 nm fluorescence, higher = more signal;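 also: score merges 667 nm feature emission with signal to noise over triplicate slides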
[9] = target: Luciferin 4-monooxygenase (Photinus pyralis) (UniProt P08659); assay: firefly luciferase enzyme inhibitors, primary screen, biochemical, luminescence, purified enzyme, 2006 set (AID 1141); details: SteadyGlo luminescence, 30 min, higher = more signal, called active from +8 up or from −8 down;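 also: cell-free assay with purified firefly luciferase at 100 ng per well in PBS; test concentration not given here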
[10] = test system: Wnt5a (protein binding on small-molecule microarray); assay: Wnt5a binders on small-molecule microarray, primary screen, biophysical, 635/667 nm fluorescence (AID 1142); details: 635 nm fluorescence, higher = more signal;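 also: fluorescence read at 667 nm with signal to noise per printed feature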
[11] = cell viability in Huh7 cells, primary screen, cytotoxicity control for HCV replication inhibitor project, CellTiter-Glo luminescence, basal, 48 h (AID 1143); details: Huh7 HCV replicon, higher = more signal, called active from +8 up or from −8 down;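 also: Huh7 hepatoma cells carrying a hepatitis C replication reporter with no stimulus; test concentration not given here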
[12] = P. aeruginosa biofilm formation inhibitors, primary screen, PAO1 strain, BacTiter-Glo luminescence, LB-PBS (AID 1144); details: 12 h, higher = more signal
[13] = CREB reporter modulators without forskolin, primary screen, cell-based, PC12, CRE-LacZ reporter, unstimulated (AID 1145); details: no forskolin, luminescence, 4.5 h, higher = more signal, called active from +8 up or from −8 down
[14] = CREB reporter modulators under forskolin, primary screen, cell-based, PC12, CRE-LacZ reporter, forskolin-stimulated (AID 1146); details: luminescence, 4.5 h, higher = more signal, called active from +8 up or from −8 down;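 also: PC12 cells with 6xCRE LacZ reporter stimulated by forskolin 10 µM; beta-galactosidase reporter signal reflecting CREB driven transcription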
[15] = target: Streptavidin (Streptomyces avidinii) (UniProt P22629); assay: streptavidin binders on small-molecule microarray, primary screen, artefact control for SMM compound annotation, biophysical, 635/667 nm fluorescence (AID 1147); details: streptavidin binding, higher = more signal;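 also: signal reflects streptavidin binding to arrayed compounds as a control protein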
[16] = small-molecule binders of probe aInhba, primary screen, biochemical, small-molecule microarray, 635/667 nm fluorescence (AID 1148); details: higher = more signal;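 also: score merges 667nm spot fluorescence with signal-to-noise for antibody binding to printed compounds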
Torsin-1A (Homo sapiens) [17] = target: Torsin-1A (Homo sapiens) (UniProt O14656); assay: torsin A binders from cell lysate, primary screen, small-molecule microarray, wild-type, 635/667 nm (AID 1149); details: COS7 hTOR1A-WT lysate, 635 nm fluorescence, higher = more signal
Torsin-1A (Homo sapiens) [18] = target: Torsin-1A (Homo sapiens) (UniProt O14656); assay: small-molecule binders of mutant TOR1A in lysate, primary screen, cell lysate, small-molecule microarray, COS7 lysate, 635/667 nm fluorescence (AID 1150); details: COS7 hTOR1A mutant lysate, 635 nm fluorescence, higher = more signal;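 also: score pools 667 nm emission and signal to noise measuring lysate protein binding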
[19] = test system: Sonic hedgehog protein (Shh); assay: small-molecule binders of Shh protein, primary screen, biochemical, small-molecule microarray, 635/667 nm fluorescence (AID 1151); details: small-molecule microarray binding, 635 nm fluorescence; higher = more signal;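 also: Shh protein binding to compounds spotted on small-molecule microarray slides; score combines spot fluorescence intensity with signal-to-noise across triplicate slides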

Chain of Focal adhesion kinase 1 (Homo sapiens) (Q05397 whole entry, looked up): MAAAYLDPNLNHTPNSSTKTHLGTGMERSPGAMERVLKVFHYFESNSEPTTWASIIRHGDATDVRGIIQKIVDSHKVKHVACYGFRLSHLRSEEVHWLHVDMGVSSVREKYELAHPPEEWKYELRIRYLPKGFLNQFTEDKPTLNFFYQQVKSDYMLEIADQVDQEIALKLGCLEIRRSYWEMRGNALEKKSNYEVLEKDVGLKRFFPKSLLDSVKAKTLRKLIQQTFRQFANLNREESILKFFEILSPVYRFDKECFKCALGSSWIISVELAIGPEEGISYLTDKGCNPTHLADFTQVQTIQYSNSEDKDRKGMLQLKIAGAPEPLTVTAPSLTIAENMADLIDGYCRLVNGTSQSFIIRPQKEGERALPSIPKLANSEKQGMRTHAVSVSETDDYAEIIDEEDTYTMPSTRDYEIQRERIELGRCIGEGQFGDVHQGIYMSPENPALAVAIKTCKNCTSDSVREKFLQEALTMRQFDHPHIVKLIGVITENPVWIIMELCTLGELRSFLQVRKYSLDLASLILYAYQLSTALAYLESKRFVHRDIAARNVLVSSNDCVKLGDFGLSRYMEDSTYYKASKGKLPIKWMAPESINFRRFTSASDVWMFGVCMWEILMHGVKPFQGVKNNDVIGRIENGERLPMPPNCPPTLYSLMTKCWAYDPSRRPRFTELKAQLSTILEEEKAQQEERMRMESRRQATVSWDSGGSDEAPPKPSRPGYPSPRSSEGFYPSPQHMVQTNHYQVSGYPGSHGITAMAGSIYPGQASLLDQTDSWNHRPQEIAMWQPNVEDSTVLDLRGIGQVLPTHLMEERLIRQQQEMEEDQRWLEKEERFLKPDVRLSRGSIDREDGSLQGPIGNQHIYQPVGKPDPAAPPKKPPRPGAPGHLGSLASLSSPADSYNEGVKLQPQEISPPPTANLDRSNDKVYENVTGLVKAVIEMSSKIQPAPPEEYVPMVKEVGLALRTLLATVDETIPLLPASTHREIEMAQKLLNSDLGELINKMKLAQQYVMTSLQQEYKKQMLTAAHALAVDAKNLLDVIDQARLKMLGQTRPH
Chain of Luciferin 4-monooxygenase (Photinus pyralis) (P08659 whole entry, looked up): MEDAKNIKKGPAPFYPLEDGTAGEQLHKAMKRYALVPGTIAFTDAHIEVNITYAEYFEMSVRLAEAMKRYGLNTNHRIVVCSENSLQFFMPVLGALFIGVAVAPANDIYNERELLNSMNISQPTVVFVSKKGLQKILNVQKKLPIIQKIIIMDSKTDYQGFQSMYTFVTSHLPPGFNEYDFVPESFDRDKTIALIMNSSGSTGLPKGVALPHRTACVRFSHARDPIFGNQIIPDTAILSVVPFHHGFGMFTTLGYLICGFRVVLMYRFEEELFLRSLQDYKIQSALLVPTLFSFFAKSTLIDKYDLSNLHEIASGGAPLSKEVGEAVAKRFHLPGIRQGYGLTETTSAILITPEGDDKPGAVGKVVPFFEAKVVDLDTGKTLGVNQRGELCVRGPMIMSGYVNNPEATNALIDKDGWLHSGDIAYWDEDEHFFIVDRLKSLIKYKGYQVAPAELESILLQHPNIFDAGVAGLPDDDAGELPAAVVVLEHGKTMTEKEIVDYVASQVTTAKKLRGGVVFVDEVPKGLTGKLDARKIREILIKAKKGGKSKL
Chain of Torsin-1A (Homo sapiens) (O14656 whole entry, looked up): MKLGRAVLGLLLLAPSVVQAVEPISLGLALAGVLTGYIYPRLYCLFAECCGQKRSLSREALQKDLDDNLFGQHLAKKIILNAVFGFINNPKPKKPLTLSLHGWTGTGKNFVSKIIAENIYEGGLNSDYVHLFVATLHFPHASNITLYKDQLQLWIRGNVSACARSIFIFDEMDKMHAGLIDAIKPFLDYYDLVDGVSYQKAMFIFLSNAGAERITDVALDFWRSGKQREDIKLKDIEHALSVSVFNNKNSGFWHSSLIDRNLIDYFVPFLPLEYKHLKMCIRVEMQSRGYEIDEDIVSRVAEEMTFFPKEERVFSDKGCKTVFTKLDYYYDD
Chain of Streptavidin (Streptomyces avidinii) (P22629 whole entry, looked up): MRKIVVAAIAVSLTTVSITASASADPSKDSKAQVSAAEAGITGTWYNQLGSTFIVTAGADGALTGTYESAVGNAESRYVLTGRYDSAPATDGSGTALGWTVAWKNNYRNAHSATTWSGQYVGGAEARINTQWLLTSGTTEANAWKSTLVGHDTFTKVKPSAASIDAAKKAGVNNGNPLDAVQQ
Chain of Follistatin (Homo sapiens) (P19883 whole entry, looked up): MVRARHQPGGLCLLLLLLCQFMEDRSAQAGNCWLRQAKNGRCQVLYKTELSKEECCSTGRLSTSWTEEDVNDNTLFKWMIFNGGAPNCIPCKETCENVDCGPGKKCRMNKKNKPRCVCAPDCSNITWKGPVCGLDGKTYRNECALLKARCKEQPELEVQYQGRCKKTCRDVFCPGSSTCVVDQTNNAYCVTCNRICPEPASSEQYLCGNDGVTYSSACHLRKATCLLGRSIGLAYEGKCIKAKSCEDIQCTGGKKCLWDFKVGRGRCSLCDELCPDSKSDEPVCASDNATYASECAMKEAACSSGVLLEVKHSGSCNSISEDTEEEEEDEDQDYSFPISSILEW
Chain of Fibroblast growth factor 2 (Homo sapiens) (P09038 whole entry, looked up): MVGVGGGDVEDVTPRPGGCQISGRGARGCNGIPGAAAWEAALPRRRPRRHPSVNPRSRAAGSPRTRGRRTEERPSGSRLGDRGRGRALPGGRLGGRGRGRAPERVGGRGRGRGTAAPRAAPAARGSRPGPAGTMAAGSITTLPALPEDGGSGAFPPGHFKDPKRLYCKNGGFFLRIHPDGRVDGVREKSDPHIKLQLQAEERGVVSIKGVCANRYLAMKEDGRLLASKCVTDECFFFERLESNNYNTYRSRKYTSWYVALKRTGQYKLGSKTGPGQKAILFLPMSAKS

Row | SMILES | composite z-score [1] | composite z-score [2] | composite z-score [3] | composite z-score [4] | composite z-score [5] | composite z-score [6] | z-score [7] | composite z-score (Lefty1) | composite z-score [8] | z-score [9] | composite z-score [10] | z-score [11] | z-score [12] | z-score [13] | z-score [14] | composite z-score [15] | composite z-score [16] | composite z-score (Torsin-1A (Homo sapiens) [17]) | composite z-score (Torsin-1A (Homo sapiens) [18]) | composite z-score [19]
1 | CCOC(=O)C1=CCC(c2ccc(F)cc2)N(S(=O)(=O)c2ccc(C)cc2)C1 (stereo not given) | -0.596 | 0.818 | 1.52 | 0.265 | 0.345 | -0.287 | -0.231 | 0.471 | 0.764 | 1.4 (inactive) | 0.0848 | -2.8 (inactive) | 0.046 (inactive) | 0.481 (inactive) | -0.323 (inactive) | 0.407 | -0.0963 | 0.827 | 0.203 | -0.282
2 | CC[C@@H]1C=C(C(=O)O)[C@H](c2ccc(C)cc2)N1S(=O)(=O)c1ccc(C)cc1 | -0.479 | 1.23 | 0.827 | 0.915 | 0.163 | 0.0388 | -0.233 | 0.285 | 0.568 | 2.28 (inactive) | -0.412 | -0.52 (inactive) | -0.498 (inactive) | -0.527 (inactive) | 1.03 (inactive) | 0.583 | 0.0516 | 0.063 | 0.247 | -0.103
3 | O=C1NC(=O)C2C1C=CC(C(O)C=Cc1ccc([N+](=O)[O-])cc1)N2Nc1ccc(Cl)cc1Cl (stereo not given) | 1.72 | 1.11 | 0.0716 | 0.646 | 1.04 | -0.18 | 0.408 | -0.443 | 0.957 | -3.39 (inactive) | 0.28 | 0.099 (inactive) | -0.402 (inactive) | 0.253 (inactive) | 0.342 (inactive) | 1.14 | 0.317 | 0.339 | 0.417 | -0.08
4 | [N-]=[N+]=Nc1ccccc1C[C@]1(C(=O)NCc2ccccc2)N=C(c2ccc(OCCCO)cc2)O[C@H]1c1ccccc1N=[N+]=[N-] | 1.88 | 1.16 | 0.414 | 1 | 0.547 | -0.165 | 1.08 | 0.376 | 0.824 | -3.77 (inactive) | 0.933 | -4.05 (inactive) | 0.0249 (inactive) | 1.77 (inactive) | -0.741 (inactive) | 1.73 | -0.156 | 0.109 | 0.286 | -0.4
